# Test results reported in PubChem BioAssay (EPA / NIEHS).
# Results filed as inconclusive are left out. Calls of active or inactive are those of the source. How the source made its calls, unless noted: active means hit-call score of the fitted dose curve at least 0.9, where 1 is the maximum; inactive means score below 0.9.
# What was measured:
# [1] = molecular target: Retinoic acid receptor RXR-alpha (Homo sapiens) (UniProt P19793); assay: ATG_RXRa_TRANS: Attagene TRANS-FACTORIAL HepG2 Assay for human Retinoid X Receptor alpha (RXRa) (AID 2283012; active means hit-call score of the fitted dose curve at least 0.9, where 1 is the maximum)
# How it was run: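 Measures exogenous chimeric NR-GAL4 activity in transfected HepG2 liver cells after 24 h of dosing. Induced reporter mRNA was detected by RT-PCR with capillary electrophoresis, and gain of signal was analysed against DMSO.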
# [2] = molecular target: human Retinoid X Receptor beta (RXRb), RXRB (gene 6257) (UniProt P28702); assay: ATG_RXRb_TRANS: Attagene TRANS-FACTORIAL HepG2 Assay for human Retinoid X Receptor beta (RXRb) (AID 2283013; active means hit-call score of the fitted dose curve at least 0.9, where 1 is the maximum)
# How it was run: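 Chimeric receptor-Gal4 activity was assessed in transiently transfected human HepG2 cells after 24 h exposure. Transcripts from GAL4-UAS reporters were quantified by fluorescent RT-PCR and capillary electrophoresis, with DMSO as negative control and baseline.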
# [3] = molecular target: human Thyroid Receptor alpha (THRa1), THRA (gene 7067) (UniProt P10827); assay: ATG_THRa1_TRANS: Attagene TRANS-FACTORIAL HepG2 Assay for human Thyroid Receptor alpha (THRa1) (AID 2283014; active means hit-call score of the fitted dose curve at least 0.9, where 1 is the maximum)
# How it was run: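 HepG2 cells transiently transfected with multiplexed GAL4-UAS reporter units for exogenous chimeric THRa1-Gal4; reporter mRNA measured 24 h after dosing by RT-PCR, 6-FAM labelling, HpaI digestion and capillary electrophoresis. Gain-of-signal fitted versus DMSO baseline.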
# [4] = read-out: E-selectin (Homo sapiens) (UniProt P16581); assay: BSK_3C_Eselectin: BioMAP Diversity Plus: 3C Assay for Eselectin Biomarker Activity (AID 2283015); details: primary human endothelial cells (HUVEC); actives raise or lower the signal;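 on outcome: cell surface E-selectin protein quantified by ELISA 24 h after dosing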
# How it was run: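 Primary human umbilical vein endothelial cells (3C system) were dosed with chemical and cell-surface E-selectin measured by ELISA 24 h later. Bidirectional curve fitting used DMSO as negative control and baseline.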
# [5] = read-out: Interleukin-1 alpha (IL1a), IL1A (gene 3552); assay: BSK_BE3C_IL1a: BioMAP Diversity Plus: BE3C Assay for Interleukin-1 alpha (IL1a) Biomarker Activity (AID 2283016); details: primary human bronchial epithelial cells; actives raise or lower the signal
# How it was run: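 Signal from IL-1a ELISA, taken 24 h after chemical dosing of human bronchial epithelial cells, is compared with DMSO as baseline using bidirectional curve fitting.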
# [6] = read-out: Monocyte Chemoattractant Protein-1 (MCP1), CCL2 (gene 6347); assay: BSK_3C_MCP1: BioMAP Diversity Plus: 3C Assay for Monocyte Chemoattractant Protein-1 (MCP1) Biomarker Activity (AID 2283017); details: primary human endothelial cells (HUVEC); actives raise or lower the signal
# How it was run: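 Primary human umbilical vein endothelial cells (3C system) were exposed to test chemical for 24 h, after which MCP-1 was quantified by ELISA. Activity was fitted bidirectionally against DMSO as negative control and baseline.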
# [7] = read-out: Monocyte Chemoattractant Protein-1 (MCP1), CCL2 (gene 6347); assay: BSK_4H_MCP1: BioMAP Diversity Plus: 4H Assay for Monocyte Chemoattractant Protein-1 (MCP1) Biomarker Activity (AID 2283018); details: primary human endothelial cells (HUVEC); actives raise or lower the signal
# How it was run: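 Endothelial cells from umbilical vein were treated with test chemical, then after 24 h MCP-1 levels were quantified by ELISA; endpoint values came from bidirectional fitting with DMSO as baseline of activity.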
# [8] = read-out: Human Leukocyte Antigen - DR isotype (HLADR), HLA-DRA (gene 3122); assay: BSK_3C_HLADR: BioMAP Diversity Plus: 3C Assay for Human Leukocyte Antigen - DR isotype (HLADR) Biomarker Activity (AID 2283019); details: primary human endothelial cells (HUVEC); actives raise or lower the signal;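 on outcome: ELISA of cell-surface HLA-DR on HUVEC 24 h after dosing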
# How it was run: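 Primary human umbilical vein endothelial cells (3C system) were dosed with compound and cell-surface HLA-DR was quantified by ELISA at 24 h. Activity was fitted bidirectionally against DMSO as negative control and baseline.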
# [9] = read-out: Interleukin-8 (IL8), CXCL8 (gene 3576); assay: BSK_3C_IL8: BioMAP Diversity Plus: 3C Assay for Interleukin-8 (IL8) Biomarker Activity (AID 2283020); details: primary human endothelial cells (HUVEC); actives raise or lower the signal
# How it was run: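 Endothelial primary cells of human umbilical vein origin are dosed with chemical; after 24 h the IL-8 biomarker is measured by ELISA, and concentration–response is fitted in both directions versus DMSO.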
# [10] = read-out: Monokine induced gamma interferon (MIG), CXCL9 (gene 4283); assay: BSK_3C_MIG: BioMAP Diversity Plus: 3C Assay for Monokine induced gamma interferon (MIG) Biomarker Activity (AID 2283021); details: primary human endothelial cells (HUVEC); actives raise or lower the signal;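 on AC50: MIG protein level measured by immunoassay in the treated endothelial cultures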
# How it was run: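 Endothelial primary cells (human umbilical vein) are dosed with test chemical in the 3C system. MIG levels are measured by ELISA at 24 h and fitted in both directions relative to DMSO.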
# Sequence of human Retinoid X Receptor beta (RXRb), RXRB (gene 6257) (P28702 whole entry, looked up, the tested form may be a part): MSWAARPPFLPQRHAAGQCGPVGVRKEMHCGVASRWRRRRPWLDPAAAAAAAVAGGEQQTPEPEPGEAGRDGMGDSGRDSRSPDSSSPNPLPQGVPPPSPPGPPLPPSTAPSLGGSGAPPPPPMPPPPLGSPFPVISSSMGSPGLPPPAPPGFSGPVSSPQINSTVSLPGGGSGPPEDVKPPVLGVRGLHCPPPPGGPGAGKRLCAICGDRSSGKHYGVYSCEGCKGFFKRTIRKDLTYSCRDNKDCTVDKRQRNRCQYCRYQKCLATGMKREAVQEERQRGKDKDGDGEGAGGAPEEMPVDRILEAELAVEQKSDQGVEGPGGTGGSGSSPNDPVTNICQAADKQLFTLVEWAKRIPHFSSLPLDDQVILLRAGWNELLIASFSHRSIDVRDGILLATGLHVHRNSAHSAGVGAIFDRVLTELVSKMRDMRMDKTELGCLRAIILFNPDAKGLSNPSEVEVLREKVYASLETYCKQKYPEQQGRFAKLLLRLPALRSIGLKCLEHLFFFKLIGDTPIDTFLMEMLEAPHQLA
# Sequence of E-selectin (Homo sapiens) (P16581 whole entry, looked up): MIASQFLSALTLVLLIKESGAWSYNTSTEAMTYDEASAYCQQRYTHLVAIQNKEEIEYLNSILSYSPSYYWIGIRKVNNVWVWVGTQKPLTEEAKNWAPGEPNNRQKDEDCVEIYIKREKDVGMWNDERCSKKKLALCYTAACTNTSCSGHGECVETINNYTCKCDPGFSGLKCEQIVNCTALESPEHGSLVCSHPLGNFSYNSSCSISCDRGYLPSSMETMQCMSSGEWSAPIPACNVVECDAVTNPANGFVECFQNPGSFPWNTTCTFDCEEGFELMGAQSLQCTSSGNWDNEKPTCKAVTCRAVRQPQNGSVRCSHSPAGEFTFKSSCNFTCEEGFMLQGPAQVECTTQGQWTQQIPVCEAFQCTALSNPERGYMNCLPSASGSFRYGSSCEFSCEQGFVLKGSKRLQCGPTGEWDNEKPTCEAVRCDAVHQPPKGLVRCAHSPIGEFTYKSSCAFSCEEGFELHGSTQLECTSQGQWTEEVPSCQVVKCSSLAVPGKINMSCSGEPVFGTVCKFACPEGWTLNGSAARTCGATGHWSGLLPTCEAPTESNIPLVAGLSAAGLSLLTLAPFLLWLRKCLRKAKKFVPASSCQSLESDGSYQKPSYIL
# Sequence of human Thyroid Receptor alpha (THRa1), THRA (gene 7067) (P10827 whole entry, looked up, the tested form may be a part): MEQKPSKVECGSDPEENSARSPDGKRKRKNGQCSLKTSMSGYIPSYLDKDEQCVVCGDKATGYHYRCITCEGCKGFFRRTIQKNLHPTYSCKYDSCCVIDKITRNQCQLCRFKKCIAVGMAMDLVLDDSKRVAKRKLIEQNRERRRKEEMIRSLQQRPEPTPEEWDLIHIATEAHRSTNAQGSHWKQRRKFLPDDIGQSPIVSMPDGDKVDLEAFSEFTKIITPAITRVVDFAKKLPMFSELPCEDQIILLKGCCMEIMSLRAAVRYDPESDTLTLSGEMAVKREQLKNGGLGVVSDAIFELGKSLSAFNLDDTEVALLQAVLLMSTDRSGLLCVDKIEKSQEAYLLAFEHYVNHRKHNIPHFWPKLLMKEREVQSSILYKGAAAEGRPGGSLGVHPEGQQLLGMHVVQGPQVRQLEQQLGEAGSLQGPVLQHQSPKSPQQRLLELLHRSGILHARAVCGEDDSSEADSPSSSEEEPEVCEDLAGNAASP
# Sequence of Retinoic acid receptor RXR-alpha (Homo sapiens) (P19793 whole entry, looked up, the tested form may be a part): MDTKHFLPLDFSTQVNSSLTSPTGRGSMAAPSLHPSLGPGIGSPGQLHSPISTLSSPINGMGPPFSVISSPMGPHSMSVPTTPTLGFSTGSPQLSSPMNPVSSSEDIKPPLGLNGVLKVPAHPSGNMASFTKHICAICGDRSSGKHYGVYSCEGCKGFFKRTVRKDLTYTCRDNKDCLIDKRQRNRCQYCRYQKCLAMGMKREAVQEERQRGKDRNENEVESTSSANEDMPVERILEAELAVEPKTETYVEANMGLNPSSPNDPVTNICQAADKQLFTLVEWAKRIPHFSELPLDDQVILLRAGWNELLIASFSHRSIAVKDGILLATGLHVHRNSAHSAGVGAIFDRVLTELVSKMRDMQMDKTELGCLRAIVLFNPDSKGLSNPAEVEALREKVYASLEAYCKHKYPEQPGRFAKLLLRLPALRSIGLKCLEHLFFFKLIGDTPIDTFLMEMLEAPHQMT
smiles,measurement,setting,value
CO[Si](CCCn1c(=O)n(CCC[Si](OC)(OC)OC)c(=O)n(CCC[Si](OC)(OC)OC)c1=O)(OC)OC,outcome,[1],inactive
same,outcome,[2],inactive
same,outcome,[3],inactive
Cc1c(Cl)c(=O)oc2cc(O)ccc12,outcome,[1],inactive
same,outcome,[3],inactive
C=O,outcome,[1],inactive
same,outcome,[2],inactive
same,outcome,[3],inactive
CC(=O)c1c(C)cc(C(C)(C)C)cc1C,outcome,[1],inactive
same,AC50,[2],31.4 µM (active)
same,outcome,[3],inactive
CCCCCCCCCCCCCC(=O)O,outcome,[1],inactive
same,outcome,[3],inactive
COc1nc(C)nc(N)n1,outcome,[1],inactive
same,outcome,[2],inactive
same,outcome,[3],inactive
O=C(O)c1cn(C2CC2)c2cc(N3CCNCC3)c(F)cc2c1=O,outcome,[1],inactive
same,outcome,[2],inactive
same,outcome,[4],inactive
same,outcome,[5],inactive
same,outcome,[6],inactive
same,outcome,[7],inactive
same,outcome,[8],inactive
same,outcome,[9],inactive
same,outcome,[10],inactive
O=C1CCCCCCCCCCCCCCO1,outcome,[1],inactive
same,AC50,[2],100 µM (active)
same,AC50,[4],20 µM (active)
same,AC50,[5],20 µM (active)
same,AC50,[6],26.5 µM (active)
same,AC50,[7],25.4 µM (active)
same,AC50,[8],20 µM (active)
same,AC50,[9],33.6 µM (active)
same,outcome,[10],inactive
Nc1cccc(S(=O)(=O)c2cccc(N)c2)c1,outcome,[1],inactive
same,outcome,[3],inactive
Nc1cc([N+](=O)[O-])ccc1Cl,outcome,[1],inactive
same,outcome,[2],inactive
same,outcome,[3],inactive
same,outcome,[4],inactive
same,outcome,[5],inactive
same,outcome,[6],inactive
same,outcome,[7],inactive
same,outcome,[8],inactive
same,outcome,[9],inactive
same,outcome,[10],inactive
CCOc1ccccc1OCC,outcome,[1],inactive
same,outcome,[2],inactive
same,outcome,[3],inactive
CC(=O)OCCOC(C)=O,outcome,[1],inactive
same,outcome,[3],inactive
CCCCCCCCCOC(C)=O,outcome,[1],inactive
same,outcome,[2],inactive
same,outcome,[3],inactive
CCCCCCC#CC(=O)OC,outcome,[1],inactive
same,outcome,[3],inactive
COC(=O)c1ccc(C)cc1,outcome,[1],inactive
same,AC50,[2],14.3 µM (active)
same,outcome,[3],inactive
same,outcome,[4],inactive
same,outcome,[5],inactive
same,outcome,[6],inactive
same,outcome,[7],inactive
same,outcome,[8],inactive
same,outcome,[9],inactive
same,outcome,[10],inactive
NCCNCCN,outcome,[1],inactive
same,outcome,[2],inactive
same,outcome,[4],inactive
same,outcome,[5],inactive
same,outcome,[6],inactive
same,outcome,[7],inactive
same,outcome,[8],inactive
same,outcome,[9],inactive
same,outcome,[10],inactive
O=S(=O)(O)c1ccc(O)c2ncccc12,outcome,[1],inactive
same,outcome,[2],inactive
same,outcome,[3],inactive
O=C[C@@H](O)[C@H](O)[C@H](O)CO,outcome,[1],inactive
same,outcome,[3],inactive
NC(=O)NC1NC(=O)NC1=O (centres undefined),outcome,[1],inactive
same,outcome,[2],inactive
same,outcome,[3],inactive
Nc1ccc(F)c([N+](=O)[O-])c1,outcome,[1],inactive
same,outcome,[3],inactive
NCCOCCO,outcome,[1],inactive
same,outcome,[3],inactive
COc1cc(C(C)(C)C)c(O)c(C(C)(C)C)c1,AC50,[1],15.4 µM (active)
same,AC50,[2],0.745 µM (active)
same,outcome,[3],inactive
CCC(O)CO (centres undefined),outcome,[1],inactive
same,outcome,[2],inactive
same,outcome,[3],inactive
COc1cc(C=O)ccc1OC(=O)C(C)C,outcome,[1],inactive
same,outcome,[2],inactive
same,outcome,[3],inactive
same,outcome,[4],inactive
same,outcome,[5],inactive
same,outcome,[6],inactive
same,outcome,[7],inactive
same,outcome,[8],inactive
same,outcome,[9],inactive
same,outcome,[10],inactive
CC(=O)OCCC(C)CC(C)(C)C (centres undefined),outcome,[1],inactive
same,outcome,[2],inactive
same,outcome,[3],inactive
same,outcome,[4],inactive
same,outcome,[5],inactive
same,outcome,[6],inactive
same,outcome,[7],inactive
same,outcome,[8],inactive
same,outcome,[9],inactive
same,outcome,[10],inactive
CCc1c(C)cc(N)c(CC)c1N,outcome,[1],inactive
same,outcome,[2],inactive
same,outcome,[3],inactive
same,outcome,[4],inactive
same,outcome,[5],inactive
same,outcome,[6],inactive
same,outcome,[7],inactive
same,outcome,[8],inactive
same,outcome,[9],inactive
same,outcome,[10],inactive
Nc1cc([N+](=O)[O-])ccc1O,outcome,[1],inactive
same,outcome,[2],inactive
same,outcome,[4],inactive
same,outcome,[5],inactive
same,outcome,[6],inactive
same,outcome,[7],inactive
same,outcome,[8],inactive
same,outcome,[9],inactive
same,outcome,[10],inactive
CN1[C@@H]2CC(OC(=O)[C@H](CO)c3ccccc3)C[C@H]1[C@@H]1O[C@@H]12 (some centres undefined),outcome,[1],inactive
same,AC50,[2],160 µM (active)
same,outcome,[3],inactive
CCCOCC(C)O (centres undefined),outcome,[1],inactive
same,outcome,[2],inactive
same,outcome,[3],inactive
O=C=NC1CCC(CC2CCC(N=C=O)CC2)CC1 (centres undefined),outcome,[1],inactive
same,outcome,[2],inactive
same,outcome,[4],inactive
same,outcome,[5],inactive
same,outcome,[6],inactive
same,outcome,[7],inactive
same,outcome,[8],inactive
same,outcome,[9],inactive
same,outcome,[10],inactive
Cc1ccccc1C=O,outcome,[1],inactive
same,outcome,[2],inactive
same,outcome,[3],inactive
C[C@]12CC[C@H]3[C@@H](CCC4=CC(=O)CC[C@@]43C)[C@@H]1CC[C@@H]2C(=O)CO,outcome,[1],inactive
same,outcome,[3],inactive
CCCCC(CC)COCCC#N (centres undefined),outcome,[1],inactive
same,AC50,[2],51.1 µM (active)
same,outcome,[4],inactive
same,outcome,[5],inactive
same,AC50,[6],20 µM (active)
same,outcome,[7],inactive
same,AC50,[8],20 µM (active)
same,outcome,[9],inactive
same,outcome,[10],inactive
C=C(C)C(=O)O[C@H]1C[C@@H]2CC[C@@]1(C)C2(C)C,outcome,[1],inactive
same,AC50,[2],100 µM (active)
same,AC50,[4],15.1 µM (active)
same,AC50,[5],20 µM (active)
same,AC50,[6],20 µM (active)
same,AC50,[7],5.54 µM (active)
same,AC50,[8],9.37 µM (active)
same,AC50,[9],20 µM (active)
same,AC50,[10],34.7 µM (active)
CCCCCCCCCC=O,outcome,[1],inactive
same,AC50,[2],59 µM (active)
same,outcome,[4],inactive
same,outcome,[5],inactive
same,outcome,[6],inactive
same,outcome,[7],inactive
same,AC50,[8],32.3 µM (active)
same,outcome,[9],inactive
same,outcome,[10],inactive
CCn1c2ccccc2c2cc(N)ccc21,outcome,[1],inactive
same,AC50,[2],14.3 µM (active)
same,outcome,[3],inactive
same,outcome,[4],inactive
same,outcome,[5],inactive
same,AC50,[6],0.641 µM (active)
same,AC50,[7],0.812 µM (active)
same,AC50,[8],1.57 µM (active)
same,outcome,[9],inactive
same,outcome,[10],inactive
